Assay results taken from PubChem BioAssay AID488969 (Vanderbilt High Throughput Screening Facility, 2010).
In all, about 110,000 compounds were measured (“z-score”: median about -0.1, highest 2% from about 2 on). The sample holds the highest values, similar compounds and a random draw of the others, so the mix is not that of the screen. The source made the active and inactive calls.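 How the source made its calls: active means z-score in the third read window above 3 or below -3; inactive means the rest.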

molecular target: Metabotropic glutamate receptor 8 (Rattus norvegicus) (UniProt P70579); assay: mGluR8 Gi/Go-coupled signaling modulation – cell-based, rat, thallium flux, HTS, primary screen (AID 488969); details: HEK293 rat mGluR8, GIRK (G protein-gated inwardly rectifying potassium channel) thallium flux, FluoZin2; at 10 µM; stronger effect = higher value; submaximal glutamate (EC20) added with thallium
Sequence (P70579 whole entry, looked up): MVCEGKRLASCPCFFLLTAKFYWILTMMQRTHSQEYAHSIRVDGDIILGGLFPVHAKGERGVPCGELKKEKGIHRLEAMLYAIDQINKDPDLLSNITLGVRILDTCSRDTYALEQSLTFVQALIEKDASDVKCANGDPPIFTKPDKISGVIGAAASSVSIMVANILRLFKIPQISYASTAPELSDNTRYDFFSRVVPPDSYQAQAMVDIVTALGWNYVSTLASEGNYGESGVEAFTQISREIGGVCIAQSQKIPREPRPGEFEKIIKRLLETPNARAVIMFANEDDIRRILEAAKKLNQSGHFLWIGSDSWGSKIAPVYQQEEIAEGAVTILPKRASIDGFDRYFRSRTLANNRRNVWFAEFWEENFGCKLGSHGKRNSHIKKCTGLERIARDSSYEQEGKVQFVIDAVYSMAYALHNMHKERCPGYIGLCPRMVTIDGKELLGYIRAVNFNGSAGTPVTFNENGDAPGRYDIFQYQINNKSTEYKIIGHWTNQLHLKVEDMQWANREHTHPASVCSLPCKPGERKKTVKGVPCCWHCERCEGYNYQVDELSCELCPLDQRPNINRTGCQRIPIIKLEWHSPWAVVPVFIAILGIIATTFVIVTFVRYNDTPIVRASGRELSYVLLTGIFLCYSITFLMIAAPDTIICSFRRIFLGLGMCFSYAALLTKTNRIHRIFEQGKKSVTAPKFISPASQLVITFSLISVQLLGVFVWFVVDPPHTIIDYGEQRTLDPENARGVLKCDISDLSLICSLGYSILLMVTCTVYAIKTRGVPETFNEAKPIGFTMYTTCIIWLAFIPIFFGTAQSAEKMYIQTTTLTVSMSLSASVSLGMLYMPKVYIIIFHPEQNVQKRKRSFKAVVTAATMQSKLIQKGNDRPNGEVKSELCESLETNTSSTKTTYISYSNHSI

| SMILES | z-score |
| --- | --- |
| c1csc(-c2nnc(NC3CCCCC3)c3ccccc23)c1 | -1.27 |
| Cn1c(=O)cc(OCCCC(=O)Nc2ccc3c(c2)OCCO3)c2ccccc21 | -0.101 |
| CC(NC(=O)COc1ccccc1)C(=O)NC1=NCCS1 (centres undefined) | 3.96 (active) |
| O=C(Oc1ccc(-c2nnco2)cc1)N(c1ccccc1)c1ccccc1 | 0.519 |
| Nc1cc(-c2ccc(Cl)cc2)nn1S(=O)(=O)c1ccc(Cl)cc1 | -0.0623 |
| Cc1c(N=C2SCC(=O)N2/N=C/c2ccccc2Cl)c(=O)n(-c2ccccc2)n1C | 0.339 |
| COc1ccc(C2/C(=C(/O)c3ccccc3)C(=O)C(=O)N2CCO)cc1 (centres undefined) | -0.0153 |
| CCCCNC(=O)CCn1c(=O)c2ccccc2n(Cc2ccc(F)cc2)c1=O | -0.407 |
| Cc1ccc(C)c(NC(=S)c2ccccn2)c1 | -0.333 |
| CSc1ccccc1NC(=O)c1ccoc1C | -0.082 |
| O=S(=O)(Nc1nc(-c2sccc2Cl)cs1)c1cc(Cl)ccc1Cl | 3.41 (active) |
| O=C(NNc1ncc(C(F)(F)F)cc1Cl)c1c(Cl)cccc1Cl | 0.951 |
| CNCCCOc1ccc(C(C)(C)c2ccccc2)cc1 | 0.32 |
| Cc1c(Cl)cccc1NC(=S)NNc1ncc(C(F)(F)F)cc1Cl | 0.506 |
| S=C(Nc1cccc(Cl)c1)Nc1ccccc1Oc1ccccc1 | 15.4 (active) |
| Cc1ccsc1/C=C(\C#N)C(=O)NCc1ccco1 | -0.0871 |
| Cc1ccc(-c2cc(C(=O)Nc3cc(C)on3)c3ccccc3n2)cc1 | -0.321 |
| CCNC(=S)N/N=C(\C)c1cccc([N+](=O)[O-])c1 | 0.559 |
| Cc1ccsc1-c1n[nH]c(=S)n1C1CCCCC1 | 0.261 |
| N#Cc1c(N)sc2c1CCN(CCc1ccccc1)C2 | 0.208 |
| Cc1cccc(S(=O)(=O)Nc2cccc3c2C(=O)c2ccccc2-3)c1 | 8.14 (active) |
| S=c1[nH]nc(-c2ccc(Br)cc2)n1Cc1ccco1 | 2.41 |
| Brc1ccc(-c2cn3c(n2)CCc2ccc4cccnc4c2-3)cc1 | 0.098 |
| CCCC1Cc2nc(N3CCCCC3)c(C#N)cc2CO1 (centres undefined) | 0.443 |
| Nc1nc2ccc(-c3nc4ccccc4o3)cc2s1 | -0.112 |
| CCCCNC(=O)CSc1nc2ccc(N3CCOCC3)cc2c(=O)n1CCc1ccccc1 | 1.19 |
| O=C(CC1Nc2ccccc2NC1=O)NCCc1ccccc1 (centres undefined) | -0.0324 |

| SMILES | z-score |
| --- | --- |
| CN1CCN(c2ncnc3c2cnn3-c2ccc(Cl)cc2)CC1 | 0.276 |
| CC(=O)Nc1c(-c2ccc(F)cc2)nc2ccccn12 | 2.25 |
| Cc1nc(NCCc2ccc(S(N)(=O)=O)cc2)c2c3c(sc2n1)CCC3 | -0.34 |
| CCc1nnc(NC(=O)CSc2nc(-c3ccccc3)cc(-c3ccc(F)cc3)c2C#N)s1 | -0.163 |
| CN(CCc1ccccn1)S(=O)(=O)c1ccccc1F | 0.185 |
| CN(C)CCNC(=O)Nc1ccc(Cl)c(Cl)c1 | 0.092 |
| O=C(NC(=S)Nc1ccc(N2CCOCC2)c(Cl)c1)C(c1ccccc1)c1ccccc1 | 0.604 |
| CCOC(=O)c1nnc2c(Br)c(-c3ccccc3)nn2c1C | -0.554 |
| CCNC(=S)NNC(=O)c1cccc(Br)c1 | 0.0953 |
| O=C(Cc1ccccc1)Nc1c[nH]c(=O)[nH]c1=O | -0.449 |
| O=C(Cc1c(F)cccc1Cl)NCC1CCCO1 (centres undefined) | 0.148 |
| Cc1nc(=O)c(-c2ccccc2)c(C)n1-c1ccc(O)cc1 | -1.56 |
| CC(=O)Nc1ccccc1Nc1cc(C#N)c(C#N)cc1[N+](=O)[O-] | -0.00232 |
| Cc1cc(C)c2nc(SCC(=O)N3CC(=O)Nc4ccccc43)c(C#N)cc2c1 | -0.188 |
| CCn1cnc2sc(C(=O)N3CCN(Cc4ccc5c(c4)OCO5)CC3)c(C)c2c1=O | 2.58 |
| COc1ccc(S(=O)(=O)N(C)CC(=O)Nc2ccc(C(F)(F)F)cc2)cc1Cl | 1.57 |
| COc1ccc(Cl)cc1NC(=O)CN(C)C1CCCCC1 | 0.225 |
| CCNC(=O)c1ccccc1NC(=O)c1cccc(S(=O)(=O)N2CCC(C)CC2)c1 | -1.17 |
| CN(C)c1nc(Oc2ccc(N)cc2)nc(N(C)C)n1 | 0.322 |
| CCCCN(CC)CCNC(=O)c1cc2c(=O)n(C)c3ccccc3c2n1C | 2.85 |
| CCOC(=O)c1c(NC(=O)OC)sc2c1CCC2 | 0.00121 |
| CC1(C)CN=C(N2CCN(c3ncnc4sc5c(c34)CCCC5)CC2)S1 | 5.02 (active) |
| CCc1nnc(NC(=O)c2cc(S(=O)(=O)N3CCN(c4ccccc4)CC3)ccc2Cl)s1 | -0.438 |
| CC(C)(C)c1ccc(-c2nc(-c3ccncc3)no2)cc1 | -0.17 |
| CCC(C)N=CC1=C(O)CC(c2ccccc2)CC1=O (centres undefined) | 2.05 |
| COc1ccc(Nc2nc(C)cc(C)c2C#N)cc1 | 0.405 |
| Cc1ccc(C(CCN)c2ccco2)cc1 (centres undefined) | 0.345 |

| SMILES | z-score |
| --- | --- |
| Cc1ccc(-n2[nH]c(C)c(C=Nc3ccc(S(=O)(=O)Nc4nccs4)cc3)c2=O)cc1 | -0.363 |
| Cc1ccc(CC2CC(=O)N(c3nc4ccccc4n3C)C2=O)cc1 (centres undefined) | -0.156 |
| Cc1ccc(CN(Cc2ccc(C)o2)C(=S)NCC(=O)O)cc1 | -0.00212 |
| CCOC(=O)c1c(-c2ccc(C)o2)csc1NC(=S)NC(=O)N(C)C | 13.6 (active) |
| CC1CCCCN1CCCn1c(=S)[nH]c2ccccc2c1=O (centres undefined) | 3.46 (active) |
| COCc1cc(C)nc2sc(C(=O)N3CCCCC3)c(N)c12 | 0.33 |
| CCN(CC)CCCNC(=O)c1cc(-c2ccc(Cl)cc2)on1 | 1.7 |
| Cc1ccc(C2CC2C(=O)NN)cc1 (centres undefined) | -0.033 |
| O=C(C1CCCN(Cc2cccs2)C1)N1CCCCCC1 (centres undefined) | 3.36 (active) |
| COC(=O)c1ccc(NS(=O)(=O)c2ccc(SC)cc2)cc1 | 5.24 (active) |
| Cc1ccccc1-n1c(-c2csc3ccccc23)n[nH]c1=S | 0.627 |
| CC(=O)Nc1nc2ccc(C(=O)NC3CCCCC3)cc2s1 | -0.32 |
| CCSc1cc(N2CCCC2)nc(-c2ccccc2Cl)n1 | -0.31 |
| Cn1cccc1Cc1nnc(SCC(=O)N2CCCCCC2)n1-c1ccc(F)cc1 | 2.24 |
| Cc1ccc(Nc2nc(C)c(CCC(C)C)c(=O)[nH]2)cc1 | 0.22 |
| COc1cccc(CNC(=O)C2(C)Oc3ccccc3NC2=O)c1 (centres undefined) | -0.3 |
| O=C(NC(=S)NC(=O)c1ccccc1F)c1ccccc1F | 0.339 |
| COCCNC(=O)Nc1ccc2nc(-c3cccs3)c(-c3cccs3)nc2c1 | -0.235 |
| COC(=O)c1[nH]c2ccc(C)cc2c1NC(=O)CCN1CCN(Cc2ccc3c(c2)OCO3)CC1 | 9.23 (active) |
| CC(C)(C)C1CCC2(CC1)Nc1cccc3cccc(c13)N2 | 4.88 (active) |
| COC(=O)c1cc(Cl)c(NC(=O)/C=C/c2ccc(Cl)cc2)cc1OC | -0.0302 |
| C/C(N)=C(/C#N)C(=O)CSc1nnc(COc2ccccc2Cl)o1 | 0.832 |
| CCOc1nc(-c2ccc(Cl)cc2Cl)ccc1C#N | -0.211 |
| Cc1noc2c1C(c1ccc(N(C)C)cc1)C1=C(CC(C)(C)CC1=O)N2 (centres undefined) | -0.142 |
| O=C(NC(=S)Nc1ccc2c(c1)OCO2)c1ccc(Cl)cc1 | 0.837 |
